# From the supplement of paper PMC12532568
# Counter-ions that a name gives are not always drawn.
# Tested on: Danio rerio larvae Tg(actc1b:ZsGreen-LC3), 3 dpf
# Experiment: LC3 puncta relative area vs vehicle, without NH4Cl (log2 fold change); higher = more autophagosomes
# Settings: 10 µM; treatment time 16 h; NH4Cl: none
# Description: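 Transgenic Tg(actc1b:ZsGreen-map1lc3) zebrafish larvae (2 dpf) were treated for 16 h with Tocris library compounds at 10 µM (n = 12 larvae per compound). Skeletal-muscle LC3 puncta area relative to body area was measured by high-content confocal imaging before and after 4 h of 100 mM NH4Cl (autophagic flux), normalised to vehicle (DMSO), and reported as log2 fold change.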
row,Structure (SMILES),LC3 puncta (log2)
1,O=C1c2ccccc2CCC1CNCCc1ccc(O)cc1 (stereo not given) [HEAT hydrochloride],0.103
2,O=C(NCCCN1CCCCCC1)C(c1ccccc1)C1CCCCC1 (stereo not given),0.0552
3,NS(=O)(=O)c1cccc2c1c([N+](=O)[O-])cc1nc(O)c(O)nc12,0.286
4,CC(C)(Oc1ccc(Cl)cc1)C(=O)O [Clofibric acid],0.448
5,O=C(/C=C/c1ccc(O)c(O)c1)O[C@H](Cc1ccc(O)c(O)c1)C(=O)O [Rosmarinic acid],0.0606
6,CC1=NN(c2ccccc2)C(=O)C1 [Edaravone],0.377
7,NCC(O)(CS(=O)(=O)O)c1ccc(Cl)cc1 (stereo not given) [2-Hydroxysaclofen],0.46
8,NC(N)=NC(N)=Nc1cccc(Cl)c1 [m-Chlorophenylbiguanide hydrochloride],0.136
9,O=C(O)C1=CCCNC1 [Guvacine hydrochloride],-0.168
10,NC(=O)CCCCn1ccc(NC(N)=NCC(F)(F)F)n1,0.486
11,NC(=O)c1cccc(N)c1 [3-Aminobenzamide],0.336
12,N[C@H](C(=O)O)c1ccc(O)c(C(=O)O)c1 [(S)-3-Carboxy-4-hydroxyphenylglycine],0.267
13,CN(C)CCCCSC(=N)N,0.222
14,CC(=O)N[C@@H](CC(=O)N[C@@H](CCC(=O)O)C(=O)O)C(=O)O [Spaglumic acid],-0.106
15,c1ccc(N2CCN(CCCOc3ccc4c(c3)OCO4)CC2)cc1 [BP 554 maleate],0.01
16,COc1cc2nc(N3CCN(C(=O)c4ccco4)CC3)nc(N)c2cc1OC [Prazosin hydrochloride],-0.131
17,Cc1ccc2c(c1)c1c3n2CCNC3CCC1 (stereo not given) [Pirlindole mesylate],0.028
18,CC(CCCCC(=O)Nc1ccc(C(F)(F)F)cc1)NCCc1cnc[nH]1 (stereo not given) [HTMT dimaleate],0.258
19,O=C(O)c1cccnc1C(=O)O [Quinolinic acid],0.278
20,NC(=O)OCC(COC(N)=O)c1ccccc1 [Felbamate],-0.737

row,Structure (SMILES),LC3 puncta (log2)
1,N[C@@H](C(=O)O)c1ccc(O)c(C(=O)O)c1 [(R)-3-Carboxy-4-hydroxyphenylglycine],0.211
2,COc1ccc2[nH]c(-c3ccccc3)c(CCNC(C)=O)c2c1 [2-Phenylmelatonin],0.513
3,O=[N+]([O-])c1cccc2cn[nH]c12 [7-Nitroindazole],0.16
4,CCC1(c2ccccc2)C(=O)NCNC1=O [Primidone],0.333
5,Fc1ccc(C(c2ccc(F)cc2)N2CCN(C/C=C/c3ccccc3)CC2)cc1 [Flunarizine dihydrochloride],0.219
6,OCCN(CCO)c1nc(N2CCCCC2)c2nc(N(CCO)CCO)nc(N3CCCCC3)c2n1 [Dipyridamole],-0.714
7,CCCCOc1cc(CC2CNC(=O)N2)ccc1OC (stereo not given),-0.122
8,CCCCCCN(CCCCCC)C(=O)Cc1c(-c2ccc(F)cc2)[nH]c2ccccc12,0.084
9,CC(=O)N[C@@H](Cc1c[nH]c2ccccc12)C(=O)OCc1cc(C(F)(F)F)cc(C(F)(F)F)c1,0.214
10,CC(C)NC[C@H](O)COc1ccc(CC(N)=O)cc1 [(S)-(-)-Atenolol],0.12
11,CN1CCN(C2=Cc3ccccc3Oc3ccc(Cl)cc32)CC1,0.742
12,"c1ccc(CN2CCC3(CCc4ccccc43)CC2)cc1 [L-693,403 maleate]",-0.0234
13,CC1=C(/C=C/C(C)=C/C=C/C(C)=C/C(=O)O)C(C)(C)CCC1 [Retinoic acid],0.44
14,COc1cc2c(CCNC(C)=O)c[nH]c2cc1Cl [6-Chloromelatonin],-0.363
15,COc1ccc([C@@H]2Sc3ccccc3N(CCN(C)C)C(=O)[C@@H]2OC(C)=O)cc1 [Diltiazem hydrochloride],0.112
16,COc1ccccc1N1CCN(CC(O)COc2cccc3ccccc23)CC1 (stereo not given) [Naftopidil dihydrochloride],-0.0568
17,CC(C)NCC(O)COc1cccc2ccccc12 (stereo not given) [Propranolol hydrochloride],0.0203
18,O=C(OCCN1CCOCC1)C1(c2ccccc2)CCCCC1 [PRE-084 hydrochloride],0.215
19,N[C@H](C(=O)O)c1ccc(C(=O)O)c(O)c1 [(S)-4-Carboxy-3-hydroxyphenylglycine],-0.331
20,CCc1nc(N)nc(N)c1-c1ccc(Cl)cc1 [Pyrimethamine],0.169
